The results in this text go back to PubChem BioAssay AID1851 (National Center for Advancing Translational Sciences (NCATS), 2009).

The whole screen tested about 16,000 compounds, of which about 5,100 (32%) were called active. Roughly 25% stayed inconclusive and do not appear here. The list shows a part of the results. A number with no mark means an inactive call. Calls follow the shape of the dose curve; as a rule, active = well fitted curve in the direction sought with a large enough effect; inconclusive = small, poorly fitted or top-dose-only effect, or effect the other way; inactive = no such curve, though single readings can be large or run the other way.
% is scaled to controls: 0 for no effect and ±100 for the full control effect.

The target in this test is Cytochrome P450 3A4 (Homo sapiens) (UniProt P08684). The experiment in a line: Cytochrome panel assay with activity outcomes. The settings on record: recombinant CYP, pro-luciferin dealkylation, luminescence, p450-cyp3a4; series mostly up to 57.1 µM.
Sequence of Cytochrome P450 3A4 (Homo sapiens) (P08684 whole entry, looked up): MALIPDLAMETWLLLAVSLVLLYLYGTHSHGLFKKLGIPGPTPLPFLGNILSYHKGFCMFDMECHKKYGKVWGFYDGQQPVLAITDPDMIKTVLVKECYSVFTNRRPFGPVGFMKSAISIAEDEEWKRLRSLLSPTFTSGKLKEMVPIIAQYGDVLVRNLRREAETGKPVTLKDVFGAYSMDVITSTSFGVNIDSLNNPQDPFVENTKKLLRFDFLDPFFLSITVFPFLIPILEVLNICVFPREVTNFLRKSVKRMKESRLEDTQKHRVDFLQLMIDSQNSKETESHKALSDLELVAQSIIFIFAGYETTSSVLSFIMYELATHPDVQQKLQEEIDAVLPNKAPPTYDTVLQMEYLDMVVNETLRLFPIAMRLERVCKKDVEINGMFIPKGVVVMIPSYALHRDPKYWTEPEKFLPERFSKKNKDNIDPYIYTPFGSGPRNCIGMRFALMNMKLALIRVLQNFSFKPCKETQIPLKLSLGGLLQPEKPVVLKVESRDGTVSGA
Regarding `CC(=O)OC[C@@H]1O[C@@H](O/N=C2/C[C@@H](O)[C@@H](O)[C@@H]3[C@@H]4C(=O)N(Cc5ccccc5)C(=O)[C@H]4CC[C@@H]23)[C@H](OC(C)=O)[C@H](OC(C)=O)[C@@H]1OC(C)=O`, the activity, negative = inhibition was -27.9% [at 11.4 µM].

As to `Cc1[nH]c2ccccc2c1/C=C(\C#N)C(=O)NC(C)c1ccccc1` (centres undefined), the AC50 was 7.08 µM (active).

Regarding `COC(=O)[C@@H]1C[C@H]1[C@@H](NC(=O)c1ccccc1)c1ccccc1`, the AC50 entry was “inactive”.

`CN(C)C(=O)c1ccc(-c2cc(NCc3ccccc3)ncn2)cc1`: the AC50 entry is “inactive”.

`COc1cccc(-c2nc(CS(=O)(=O)CC(=O)NCCCOC(C)C)c(C)o2)c1`: the AC50 is 7.94 µM (active).

For the compound `CC1=CC2=NC(=O)CC(C)(C(=O)N(CC(=O)NC(C)(C)C)Cc3cccs3)N2C=C1` (centres undefined), the AC50 result is “inactive”.

For the compound `CC(C)N(CC(=O)O)CC(=O)O`, the activity, negative = inhibition is -7.3% [at 11.4 µM].

Regarding `Cc1cc(N2CCN(C)CC2)nc2ccc(NC(=O)CCC(=O)NCc3ccco3)cc12`, the AC50 was 15.8 µM (active).

For the compound `COc1cc2c(cc1NC(=O)c1cc(-c3cccnc3)nc3ccc(C)cc13)oc1ccccc12`, the AC50 is 3.98 µM (active).

In the case of `CCOC(=O)c1c(C)c(C(=O)N2CCCCCC2)c(C)n1C`, the AC50 is 7.94 µM (active).

With `CCCC(=O)Nc1cc(-c2cn3cccnc3n2)ccc1OC`, the AC50 result is “inactive”.

Regarding `O=c1c2ccccc2nc2n1C(CSCc1cccc(C(F)(F)F)c1)CS2` (centres undefined), the concentration at half-maximal activity (AC50) is 4.47 µM (active).

Consider `Cc1sc(NC(=O)c2ccco2)c(C(c2ccncc2)N2CCOCC2)c1C` (centres undefined), for which the AC50 was 3.16 µM (active).

As for `CCCSC1=C(C#N)C(c2cccnc2)C(C(=O)OCC)=C(c2ccccc2)N1` (centres undefined), the half-maximal activity concentration (AC50) was 11.2 µM (active).

As to `COc1ccc(-c2nc3ccccc3c(=O)n2N)cc1`, the activity, negative = inhibition is -5.9% [at 11.4 µM].

As to `CN1C(=O)C[C@H](c2ccccc2)C1=O`, the AC50 entry is “inactive”.

For the compound `CCOC(=O)c1c(C)n(C)c2ccc(OC(=O)c3ccco3)cc12`, the AC50 is 15.8 µM (active).

For `O=C(NCCc1ccc(Cl)cc1)c1ncn[nH]1`, the activity, negative = inhibition is -0.238% [at 2.29 µM].

With `COc1ccc(-n2c(=O)c(C)nc3cnc(Oc4ccccc4)nc32)cc1`, the AC50 is 15.8 µM (active).

As to `CN1CCN(CC(=O)N2c3ccccc3C(=O)Nc3cccnc32)CC1`, the AC50 result is “inactive”.

Consider `N[C@@H](CSC(=O)c1ccccc1)C(=O)O`, for which the activity, negative = inhibition is -4.21% [at 11.4 µM].

Regarding `Cc1ccccc1C(C(=O)NCc1ccccc1)N(Cc1ccco1)C(=O)c1ccccn1` (centres undefined), the AC50 was 3.16 µM (active).

Consider `CCOC(=O)COc1cc(OCC(=O)OCC)c2c(=O)cc(-c3ccccc3)oc2c1`, for which the AC50 was 20 µM (active).

As to `O=C(c1cccs1)n1nc(-c2ccc(Cl)cc2)nc1NCc1ccco1`, the activity, negative = inhibition is -4.78% [at 2.29 µM].

As for `O=c1c(-c2cccc(Cl)c2)nc2cncnc2n1Cc1ccccc1`, the AC50 entry is “inactive”.

With `N#Cc1nc(-c2cccs2)oc1NCc1ccccc1`, the AC50 was 12.6 µM (active).

On to `Cc1cccc2sc(NC(=O)C3c4ccccc4Oc4ccccc43)nc12`, for which the AC50 was 12.6 µM (active).

For `C=CCNc1nc(-c2ccc(Cl)cc2)cs1`, the half-maximal activity concentration (AC50) is 14.1 µM (active).

`CCOC(=O)c1c(-c2ccc(C)o2)csc1NC(=S)NC(=O)N(C)C`: the AC50 was 15.8 µM (active).

Consider `Cc1cccc(CNc2nc(-c3cccc(NS(C)(=O)=O)c3)nc3ccccc23)c1`, for which the AC50 is 5.01 µM (active).

`COCCn1c(=O)c(-c2ccc(Cl)cc2)nc2cnc(N3CCOCC3)nc21`: the AC50 entry is “inactive”.

`O=C(Nc1ccccc1N1CCOCC1)c1ccc([N+](=O)[O-])cc1`: the AC50 result was “inactive”.

In the case of `O=C1C=C(NCC2CCCO2)C2(CCCCC2)O1` (centres undefined), the AC50 result was “inactive”.

On to `CC(C)Cc1ccc([C@H](C)C(=O)O)cc1`, for which the AC50 result was “inactive”.

Regarding `CC(=O)Nc1c(S(=O)(=O)c2ccccc2)c2nc3ccccc3nc2n1Cc1ccccc1`, the AC50 is 4.47 µM (active).

As to `Cc1ccc(S(=O)(=O)ON=C2CCN(S(=O)(=O)c3ccccc3)CC2)cc1`, the AC50 result was “inactive”.

Regarding `CCN(CC)c1ccc(/C=N/Nc2nc(C)cc(=O)[nH]2)cc1`, the AC50 was 14.1 µM (active).

As for `CCOc1ccc2[nH]c(=O)c(CN(CCc3ccccc3)C(=O)N3CCOCC3)cc2c1`, the AC50 was 7.94 µM (active).

Turning to `O=C(O)c1ccccc1C1c2ccccc2Oc2ccccc21`, the activity, negative = inhibition is 26.1% [at 11.4 µM].

Take `COc1ccc(C(=O)N2CCC3(CCN(Cc4ccc(C#N)cc4)CC3)CC2)cc1`: the AC50 entry is “inactive”.

Consider `Cc1ccc(C(=O)C(OC(=O)CN2C(=O)c3ccccc3C2=O)c2ccccc2)cc1` (centres undefined), for which the AC50 was 7.94 µM (active).

For `Cc1cccc(C(=O)NC(=S)N2CCN(C)CC2)c1`, the AC50 entry is “inactive”.

Regarding `COc1ccc(CSc2nnnn2C)cc1[N+](=O)[O-]`, the AC50 entry is “inactive”.

As for `C=C(C)COc1ccc(-c2n[nH]c(C)c2-c2ccc(OC)cc2)c(O)c1`, the concentration at half-maximal activity (AC50) is 10 µM (active).

Turning to `CCn1nc(C(=O)Nc2ccccc2C)c(Cl)c1Cl`, the AC50 entry is “inactive”.

For the compound `COc1cccc([C@@H]2Oc3ccc(OC)cc3/C(=N/O[C@@H](C)CN3CCCc4nc(C)c(C)cc43)[C@@H]2O)c1`, the AC50 was 3.16 µM (active).

Consider `O=C(O)C[C@H](Cc1ccccc1)C(=O)O`, for which the activity, negative = inhibition was -6.62% [at 11.4 µM].

As for `C/C(=N\Nc1nnc(C)c(=O)[nH]1)C(=O)O`, the AC50 result is “inactive”.

As to `Cc1ccc(NS(=O)(=O)c2ccccc2Cl)c2c1CC(C)(C)O2`, the AC50 is 0.708 µM (active).

With `Nc1c2c(nc3ccccc13)CCCC2`, the AC50 entry is “inactive”.

As for `Cc1ccc(CCN2CC(C(=O)NC3CCCC3)CC2=O)cc1` (centres undefined), the AC50 was 15.8 µM (active).

On to `O=C(c1ccc(Br)cc1)c1cc([N+](=O)[O-])ccc1N1CCCCC1`, for which the half-maximal activity concentration (AC50) is 3.55 µM (active).

For the compound `COc1ccc(O[C@H]2C=C[C@@H](c3ccccc3)O[C@H]2COC(=O)CC/C(C)=N\O[C@@H](C)CN2CCCc3nc(C)c(C)cc32)cc1`, the AC50 was 3.16 µM (active).

Turning to `COc1ccc(OCCNS(=O)(=O)c2ccc3oc4ccccc4c3c2)cc1`, the AC50 is 7.08 µM (active).

`CNNCc1ccc(C(=O)NC(C)C)cc1`: the activity, negative = inhibition is -12.2% [at 25.6 µM].

Turning to `O=[N+]([O-])c1cccc2cn[nH]c12`, the AC50 result is “inactive”.

As for `COc1ccccc1-c1cncnc1-n1ccnc1`, the AC50 was 0.251 µM (active).

For the compound `Cn1cccc1/C=N/NC(=O)c1sc2ccccc2c1Cl`, the AC50 was 8.91 µM (active).

`Cc1ccc(C)c(S(=O)(=O)NCc2ccc(C(=O)N3CCC(Cc4ccccc4)CC3)cc2)c1`: the AC50 is 2.24 µM (active).

Turning to `COC(=O)[C@@H]1[C@@H]2C[C@H]3c4[nH]c5ccccc5c4CCN3C[C@@H]2CC[C@@H]1OS(=O)(=O)O`, the activity, negative = inhibition was 0.48% [at 11.4 µM].

In the case of `COc1cccc(C2=CC(c3ccccc3)n3nnnc3N2)c1` (centres undefined), the AC50 entry is “inactive”.

With `COC(=O)c1[nH]c2cc(OC)ccc2c1NC(=O)c1ccc2c(c1)OCO2`, the AC50 was 7.94 µM (active).

In the case of `O=C(CCc1nc2ccccc2c(=O)[nH]1)OCC(=O)N1CCN(S(=O)(=O)c2ccccc2)CC1`, the AC50 is 7.94 µM (active).

For the compound `O=C(N/N=C/c1ccco1)c1ccc(Br)o1`, the AC50 entry is “inactive”.

`O=C(CCN1CCN(c2ccccc2F)CC1)Nc1ccccc1F`: the AC50 entry was “inactive”.

As for `COc1cccc(-c2nccc(-n3ccnc3)n2)c1`, the AC50 is 1 µM (active).

As for `O=C(C1CCN(S(=O)(=O)N2CCOCC2)CC1)N1CCN(c2ccccc2)CC1`, the AC50 entry was “inactive”.

`CCc1nn(C)c(-c2n[nH]c(=S)n2N)c1Cl`: the AC50 result is “inactive”.

Take `CCOc1ccc2ccccc2c1C(=O)N[C@@H]1C(=O)N2[C@@H]1SC(C)(C)[C@@H]2C(=O)O`: the AC50 entry was “inactive”.

For the compound `CC1CN(C2CCN(C(=O)c3cccc(Cl)c3)CC2)CC(C)O1` (centres undefined), the AC50 entry was “inactive”.

Consider `Cc1ccc[n+](CC(=O)c2cc3ccccc3oc2=O)c1`, for which the activity, negative = inhibition was -4.17% [at 2.29 µM].

On to `CCOc1ccc(CC(=O)Nc2sc(Cc3ccccc3)c(C)c2C(N)=O)cc1OCC`, for which the half-maximal activity concentration (AC50) is 20 µM (active).

Take `N#CC(=C1CCCC1)c1nc(-c2ccccc2)cs1`: the AC50 is 15.8 µM (active).

Regarding `CCn1c(SCC(=O)Nc2nc3ccc(C)cc3s2)nc2c(c1=O)SC(C)C2` (centres undefined), the AC50 is 5.01 µM (active).

For the compound `COc1cccc(Nc2ncc3nc(-c4cc(F)cc(F)c4)c(=O)n(CCC#N)c3n2)c1`, the AC50 is 10 µM (active).

Turning to `CN(C)CC/C=C1\c2ccccc2COc2ccccc21`, the AC50 result was “inactive”.

In the case of `CCN1C(=O)[C@H]2[C@H]3[C@H](O)[C@H](O)C/C(=N/OC[C@@H](O)[C@H]4O[C@H]5OC(C)(C)O[C@H]5[C@@H]4O)[C@@H]3CC[C@@H]2C1=O`, the activity, negative = inhibition was -16.2% [at 11.4 µM].

Turning to `Cc1cc(=O)c2cc(Cl)ccc2[nH]1`, the AC50 result was “inactive”.

Consider `CN(C)CCCN=c1c2ccccc2n(C)c2[nH]c(=O)n(C)c(=O)c12`, for which the activity, negative = inhibition is 2.56% [at 11.4 µM].

For `COc1ccc(-c2ccc(C(=S)N3CCN(C(C)=O)CC3)o2)cc1`, the AC50 was 25.1 µM (active).

Take `COC(=O)C[C@@H]1O[C@H]1[C@H](C)[C@@H](OC)C(C)C`: the concentration at half-maximal activity (AC50) is 3.98 µM (active).

For the compound `NC([N-]/N=C/c1ccccn1)=[S]=[Fe].O=S(=O)(O)O`, the activity, negative = inhibition is -4.8% [at 11.4 µM].

As to `Cc1ccsc1-c1nc(-c2ccccc2)c(-c2ccccc2)[nH]1`, the AC50 was 14.1 µM (active).

Regarding `CN1CCN(c2ncnc3ccc(-c4cccnc4)cc23)CC1`, the AC50 is 15.8 µM (active).

Take `O=C(c1cnccn1)N1CCC2(CCCN(c3ccccc3)C2)CC1`: the AC50 is 1.58 µM (active).

In the case of `CC(C)(C)NC[C@H](O)COc1cccc2[nH]c(=O)[nH]c12`, the AC50 entry is “inactive”.

Turning to `COc1ccc(-c2noc(C3CCCN(C(=O)c4ccccc4OC)C3)n2)cc1OC` (centres undefined), the AC50 was 5.01 µM (active).

Regarding `O=S(=O)(c1ccccc1)N1CN2CN(C1)CN(S(=O)(=O)c1ccccc1)C2`, the activity, negative = inhibition was -1.65% [at 11.4 µM].

Consider `O=C1c2cccnc2C(=O)N1Cc1ccc(F)cc1`, for which the AC50 result is “inactive”.

Take `CN(C)CCN1C(=O)C(O)=C(C(=O)c2cc3ccccc3o2)C1c1cccc(Br)c1` (centres undefined): the activity, negative = inhibition is 27.7% [at 2.29 µM].

`Cc1ccc(Oc2nnc(-c3ccccc3)cc2C#N)cc1`: the AC50 result is “inactive”.

As to `COc1ccc(N2CCN(S(=O)(=O)c3ccc4c(c3)CCCC4)CC2)c([N+](=O)[O-])c1`, the half-maximal activity concentration (AC50) is 4.47 µM (active).

For `O=C(O)c1ccc(Nc2ccnc3cc(Cl)ccc23)cc1O`, the activity, negative = inhibition is -7.77% [at 11.4 µM].

Regarding `COCCNc1ccnc(-c2cccc(NS(C)(=O)=O)c2)n1`, the AC50 was 25.1 µM (active).
